Experimental data published in PubChem BioAssay (Tox21).
Inconclusive results are not listed. The source made the active and inactive calls. Calls follow the shape of the dose curve; as a rule, active = well fitted inhibition curve with a large enough effect in the repeat runs; inconclusive = weak or mixed curves; inactive = no such curve, though single readings can be large or run the other way.

Target: Cytochrome P450 2D6 (Homo sapiens) (UniProt P10635)
Test: Cytochrome P450 Family 2 Subfamily D Member 6 (CYP2D6) small molecule antagonists: luciferase reporter qHTS assay (AID 1671196); also: nearly all actives have a fitted effect of over 50% in size
Conditions: P450-Glo CYP2D6 enzyme assay, luciferin luminescence, 1 h; series mostly up to 115 µM; activity change, negative = inhibition: at the top concentration
Summary of the method: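 Room-temperature luminescent CYP2D6 activity assay: compound preincubated 10 min with enzyme–substrate mix, NADPH-initiated reaction 1 h, detection reagent 20 min before reading.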
% is scaled to controls: 0 for no effect and ±100 for the full control effect; potency is read from the fitted curve at half-maximal effect.

Sequence of Cytochrome P450 2D6 (Homo sapiens) (P10635 whole entry, looked up): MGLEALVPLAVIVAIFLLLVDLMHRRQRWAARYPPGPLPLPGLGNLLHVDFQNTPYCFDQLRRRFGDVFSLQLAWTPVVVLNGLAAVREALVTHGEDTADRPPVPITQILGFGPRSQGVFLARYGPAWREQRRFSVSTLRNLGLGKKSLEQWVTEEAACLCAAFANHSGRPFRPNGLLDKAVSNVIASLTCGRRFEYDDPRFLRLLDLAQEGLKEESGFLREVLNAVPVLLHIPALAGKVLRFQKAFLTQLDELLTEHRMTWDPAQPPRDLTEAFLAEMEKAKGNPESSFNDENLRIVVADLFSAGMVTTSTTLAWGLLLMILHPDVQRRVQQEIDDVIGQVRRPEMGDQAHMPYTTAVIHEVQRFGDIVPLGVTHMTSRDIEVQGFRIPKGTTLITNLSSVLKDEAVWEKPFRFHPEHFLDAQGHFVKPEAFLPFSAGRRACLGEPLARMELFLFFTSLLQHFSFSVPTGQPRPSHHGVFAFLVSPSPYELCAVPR

**Q.** With `O=C(O)Cc1c(Cl)ccc(Cl)c1Cl` as the compound, how does the “activity change, negative = inhibition” value read?
**A.** -19.3% (inactive)

**Q.** `O=C(O)COc1ccc2ccccc2c1` was tested. Which “activity change, negative = inhibition” value did it give?
**A.** -21% (inactive)

**Q.** Which “activity change, negative = inhibition” value does the source give for `C=CCN(CC=C)CC=C` here?
**A.** -11.4% (inactive)

**Q.** With `C=CCON/C(CCC)=C1\C(=O)CC(C)(C)C(C(=O)OC)=C1O` as the compound, how does the “activity change, negative = inhibition” value read?
**A.** -4.39% (inactive)

**Q.** `CC(C)(C)C(=O)CCc1ccc(Cl)cc1` was tested. Which “activity change, negative = inhibition” value did it give?
**A.** -18.8% (inactive)

**Q.** For `COC(=O)c1c(C)cc(O)c(C)c1O`, which Potency is on record?
**A.** 31.7 µM (active)

**Q.** `CCCCN(CCCC)CCCCCCN(CCCC)CCCC` was tested. Which Potency did it give?
**A.** 5.03 µM (active)

**Q.** For `O=C1Nc2ccccc2C1=O`, which “activity change, negative = inhibition” value is on record?
**A.** -9.77% (inactive)

**Q.** Which “activity change, negative = inhibition” value does the source give for `CCCCCC(=O)CC` here?
**A.** 0.887% (inactive)

Target: Cytochrome P450 2C19 (Homo sapiens) (UniProt P33261)
Test: Cytochrome P450 Family 2 Subfamily C Member 19 (CYP2C19) small molecule antagonists: luciferase reporter qHTS assay (AID 1671197); also: nearly all actives have a fitted effect of over 65% in size
Conditions: P450-Glo CYP2C19 enzyme, luciferin luminescence, 1 h; series mostly up to 115 µM; activity change, negative = inhibition: at the top concentration
Summary of the method: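 Compounds were tested on CYP2C19 activity via proluciferin conversion to luciferin. The 37C, 1 h reaction followed NADPH addition; detection reagent stopped it.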

Sequence of Cytochrome P450 2C19 (Homo sapiens) (P33261 whole entry, looked up): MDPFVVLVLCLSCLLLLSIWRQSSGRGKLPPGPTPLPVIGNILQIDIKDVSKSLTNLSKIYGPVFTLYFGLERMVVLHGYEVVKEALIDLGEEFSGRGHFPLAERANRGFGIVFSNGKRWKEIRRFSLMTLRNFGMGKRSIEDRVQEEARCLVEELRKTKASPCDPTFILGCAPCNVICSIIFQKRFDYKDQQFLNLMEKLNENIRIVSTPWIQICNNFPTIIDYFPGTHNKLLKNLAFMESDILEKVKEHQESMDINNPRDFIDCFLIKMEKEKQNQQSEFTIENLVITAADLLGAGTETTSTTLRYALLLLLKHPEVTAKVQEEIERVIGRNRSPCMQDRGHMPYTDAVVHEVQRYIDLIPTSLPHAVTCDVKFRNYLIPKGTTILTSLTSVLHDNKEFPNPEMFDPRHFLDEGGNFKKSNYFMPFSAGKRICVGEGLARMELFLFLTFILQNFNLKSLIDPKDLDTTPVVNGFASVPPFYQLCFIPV

**Q.** With `Clc1ccc2c(c1)Nc1ccccc1S2` as the compound, how does the Potency read?
**A.** 3.89 µM (active)

**Q.** Which Potency does the source give for `CCCCN1C(=O)c2ccccc2C1=O` here?
**A.** 20.7 µM (active)

**Q.** With `C=COCCCCO` as the compound, how does the “activity change, negative = inhibition” value read?
**A.** -26.7% (inactive)

**Q.** For `Cc1ccc(OC(=O)CC(C)C)cc1`, which “activity change, negative = inhibition” value is on record?
**A.** 3.16% (inactive)

**Q.** `CC(C)(C)OC(=O)c1ccccc1C(=O)O` was tested. Which “activity change, negative = inhibition” value did it give?
**A.** -7.33% (inactive)

**Q.** Which “activity change, negative = inhibition” value does the source give for `CC(C)(C)c1ccc(N)cc1` here?
**A.** 13% (inactive)

**Q.** With `CC(C)CC(O)Cc1ccccc1` (centres undefined) as the compound, how does the Potency read?
**A.** 71 µM (active)

**Q.** How did the Potency turn out when `CCCCNCC` was run?
**A.** 27.2 µM (active)

**Q.** How did the “activity change, negative = inhibition” value turn out when `COc1ccccc1N1CCN(CC(O)COc2cc(OC)c(OC)c(OC)c2)CC1` (centres undefined) was run?
**A.** 30.6% [at 52.9 µM] (inactive)

**Q.** With `COc1cc(C(=O)NC2CCCNC2)cc(OC)c1OC` (centres undefined) as the compound, how does the “activity change, negative = inhibition” value read?
**A.** 3.85% [at 52.9 µM] (inactive)

**Q.** `CCC(C)(C)C` was tested. Which “activity change, negative = inhibition” value did it give?
**A.** -24.5% (inactive)

**Q.** How did the “activity change, negative = inhibition” value turn out when `CC12CCCC=C1C(=O)OC2=O` (centres undefined) was run?
**A.** -10.7% (inactive)

**Q.** With `CC/C=C/CCCCCCCCCCOC(C)=O` as the compound, how does the “activity change, negative = inhibition” value read?
**A.** 18.6% (inactive)

**Q.** With `CC(C)(C)C(=O)CC(=O)C(C)(C)C` as the compound, how does the “activity change, negative = inhibition” value read?
**A.** -18% (inactive)

**Q.** How did the “activity change, negative = inhibition” value turn out when `CCC(C)SSC(C)CC` (centres undefined) was run?
**A.** -17.8% (inactive)

**Q.** Which Potency does the source give for `CCN(CC)CC` here?
**A.** 59.4 µM (active)

**Q.** For `N=C(N)N`, which “activity change, negative = inhibition” value is on record?
**A.** -11.1% [at 52.9 µM] (inactive)

**Q.** `O=Cc1ccccc1S(=O)(=O)O` was tested. Which “activity change, negative = inhibition” value did it give?
**A.** 5.42% (inactive)

**Q.** Which Potency does the source give for `CC(CC(=O)Cl)CC(C)(C)C` (centres undefined) here?
**A.** 80.2 µM (active)

**Q.** For `CCN1CCN(C(=O)N[C@@H](C(=O)N[C@@H]2C(=O)N3[C@@H]2SC(C)(C)[C@H]3C(=O)O)c2ccccc2)C(=O)C1=O`, which “activity change, negative = inhibition” value is on record?
**A.** 13.2% [at 52.9 µM] (inactive)
